# This excerpt belongs to a sample that is enriched for the strongest signals.
# Assays:
# Experiment in all cases: glycan array binding signal (z-score within array); higher = stronger binding
# Conditions in all cases: glycan notation: IUPAC condensed, linker removed
# [1] = biological target: Fuc(a1-2)Gal(b1-3)GalNAc(a1-3)[Fuc(a1-2)]Gal(b1-4)GlcNAc
# Summary of the method: (§1)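 The Consortium for Functional Glycomics database supplied 3228 glycan arrays, of which those lacking an available protein sequence were dropped. The binding signal, a within-array Z-score, was averaged across arrays of the same protein sequence and across linkers. Negative scores can be read as non-binding.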
# [2] = biological target: Fuc(a1-2)Gal(b1-3)GlcNAc(b1-2)Man(a1-3)[Fuc(a1-2)Gal(b1-3)GlcNAc(b1-2)Man(a1-6)]Man(b1-4)GlcNAc(b1-4)GlcNAc
# Summary of the method: as §1
# [3] = biological target: Fuc(a1-2)Gal(b1-3)GlcNAc6S
# Summary of the method: as §1
# [4] = biological target: Fuc(a1-2)Gal(b1-3)[Fuc(a1-4)]GlcNAc
# Summary of the method: as §1
# [5] = biological target: Fuc(a1-2)Gal(b1-3)[Fuc(a1-4)]GlcNAc(b1-3)[Gal(b1-4)GlcNAc(b1-6)]Gal(b1-4)Glc
# Summary of the method: as §1
# [6] = biological target: Fuc(a1-2)[Gal(a1-4)]Gal(b1-4)GlcNAc
# Summary of the method: as §1
# [7] = biological target: Fuc(a1-2)[GalNAc(a1-3)]Gal(b1-3)GalNAc(a1-3)[Fuc(a1-2)]Gal(b1-4)GlcNAc
# Summary of the method: as §1
# [8] = biological target: Fuc(a1-3)[Gal(b1-4)]GlcNAc(b1-2)Man
# Summary of the method: as §1
# [9] = biological target: Fuc(a1-3)[Gal(b1-4)]GlcNAc(b1-6)GalNAc
# Summary of the method: as §1
# [10] = biological target: Gal(a1-4)Gal(b1-4)GlcNAc(b1-2)Man(a1-3)[Gal(a1-4)Gal(b1-4)GlcNAc(b1-2)Man(a1-6)]Man(b1-4)GlcNAc(b1-4)GlcNAc
# Summary of the method: as §1
# [11] = biological target: Gal(a1-4)Gal(b1-4)GlcNAc(b1-3)Gal(b1-4)Glc
# Summary of the method: as §1
# Gal(b1-3)Gal = biological target: Gal(b1-3)Gal
# Summary of the method: as §1
# Gal(b1-3)Gal(b1-4)GlcNAc = biological target: Gal(b1-3)Gal(b1-4)GlcNAc
# Summary of the method: as §1
# Gal(b1-3)GalNAc(b1-3)Gal = biological target: Gal(b1-3)GalNAc(b1-3)Gal
# Summary of the method: as §1
# Gal(b1-3)GlcNAc = biological target: Gal(b1-3)GlcNAc
# Summary of the method: as §1
# [12] = biological target: Gal(b1-3)[Neu5Ac(a2-6)]GlcNAc(b1-4)Gal(b1-4)Glc
# Summary of the method: as §1
# [13] = biological target: Gal(b1-4)GlcNAc(b1-2)[Gal(b1-4)GlcNAc(b1-4)]Man(a1-3)[Gal(b1-4)GlcNAc(b1-2)Man(a1-6)]Man(b1-4)GlcNAc(b1-4)GlcNAc
# Summary of the method: as §1
# [14] = biological target: Gal(b1-4)GlcNAc(b1-3)Gal(b1-4)GlcNAc(b1-2)Man(a1-3)[Gal(b1-4)GlcNAc(b1-3)Gal(b1-4)GlcNAc(b1-2)Man(a1-6)]Man(b1-4)GlcNAc(b1-4)[Fuc(a1-6)]GlcNAc
# Summary of the method: as §1
# [15] = biological target: Gal(b1-4)GlcNAc(b1-3)Gal(b1-4)GlcNAc(b1-3)Gal(b1-4)GlcNAc(b1-2)[Gal(b1-4)GlcNAc(b1-3)Gal(b1-4)GlcNAc(b1-3)Gal(b1-4)GlcNAc(b1-6)]Man(a1-6)[Gal(b1-4)GlcNAc(b1-3)Gal(b1-4)GlcNAc(b1-3)Gal(b1-4)GlcNAc(b1-2)Man(a1-3)]Man(b1-4)GlcNAc(b1-4)[Fuc(a1-6)]GlcNAc
# Summary of the method: as §1
# [16] = biological target: Gal(b1-4)GlcNAc(b1-3)Gal(b1-4)GlcNAc(b1-3)Gal(b1-4)GlcNAc(b1-3)Gal(b1-4)GlcNAc(b1-3)Gal(b1-4)GlcNAc(b1-2)[Gal(b1-4)GlcNAc(b1-3)Gal(b1-4)GlcNAc(b1-3)Gal(b1-4)GlcNAc(b1-3)Gal(b1-4)GlcNAc(b1-3)Gal(b1-4)GlcNAc(b1-6)]Man(a1-6)[Gal(b1-4)GlcNAc(b1-3)Gal(b1-4)GlcNAc(b1-3)Gal(b1-4)GlcNAc(b1-3)Gal(b1-4)GlcNAc(b1-3)Gal(b1-4)GlcNAc(b1-2)Man(a1-3)]Man(b1-4)GlcNAc(b1-4)[Fuc(a1-6)]GlcNAc
# Summary of the method: as §1
# [17] = biological target: Gal(b1-4)GlcNAc(b1-3)Gal(b1-4)GlcNAc(b1-3)[Gal(b1-4)GlcNAc(b1-3)Gal(b1-4)GlcNAc(b1-6)]GalNAc
# Summary of the method: as §1
# Gal3S(b1-3)GlcNAc = biological target: Gal3S(b1-3)GlcNAc
# Summary of the method: as §1
# [18] = biological target: Gal3S(b1-4)[Fuc(a1-3)]GlcNAc6S
# Summary of the method: as §1
# Gal3S6S(b1-4)GlcNAc6S = biological target: Gal3S6S(b1-4)GlcNAc6S
# Summary of the method: as §1
# Gal4S6S(b1-4)GlcNAc = biological target: Gal4S6S(b1-4)GlcNAc
# Summary of the method: as §1
# GalNAc(b1-3)GalNAc = biological target: GalNAc(b1-3)GalNAc
# Summary of the method: as §1
# GalNAc(b1-6)GalNAc = biological target: GalNAc(b1-6)GalNAc
# Summary of the method: as §1
binder,measurement,setting,value
SJCP1531 (Schistosoma japonicum) (protein) MFKVRIINLVNISTVLLLINLLQTKSQVNVEQLVTVLEVNIKAQLKNKTTEVLVEWNPLYQDNSMPEYRKLLDETCKLFLPFVNEKVPPSTYGGECTNANFSEAPQDGSYSRVNAELRLIYKYSDNPQIQTDRLQDDLNDREEFITSESSFVAYNPKFTVKIEKLFIPISESQTTPPPTTAKNDASKKDDDDNGGEDSKAPIDTFAMTASGNKGKKDDDDNGGEDSKAPIDTFAMTASGSKDERSTWTIIGIITLVVLIFVVIGGGITVFVKRC,glycan array binding signal (z-score),[1],-0.571
same,glycan array binding signal (z-score),[2],-0.207
same,glycan array binding signal (z-score),[3],-0.955
same,glycan array binding signal (z-score),[4],0.144
same,glycan array binding signal (z-score),[5],0.498
same,glycan array binding signal (z-score),[6],0.12
same,glycan array binding signal (z-score),[7],-0.433
same,glycan array binding signal (z-score),[8],0.026
same,glycan array binding signal (z-score),[9],1.34
same,glycan array binding signal (z-score),[10],2.24
same,glycan array binding signal (z-score),[11],1.03
same,glycan array binding signal (z-score),Gal(b1-3)Gal,3.29
same,glycan array binding signal (z-score),Gal(b1-3)Gal(b1-4)GlcNAc,0.064
same,glycan array binding signal (z-score),Gal(b1-3)GalNAc(b1-3)Gal,-0.062
same,glycan array binding signal (z-score),Gal(b1-3)GlcNAc,0.101
same,glycan array binding signal (z-score),[12],-1.38
same,glycan array binding signal (z-score),[13],0.725
same,glycan array binding signal (z-score),[14],2.21
same,glycan array binding signal (z-score),[15],2.79
same,glycan array binding signal (z-score),[16],2.63
same,glycan array binding signal (z-score),[17],2.8
same,glycan array binding signal (z-score),Gal3S(b1-3)GlcNAc,0.215
same,glycan array binding signal (z-score),[18],1.28
same,glycan array binding signal (z-score),Gal3S6S(b1-4)GlcNAc6S,3.17
same,glycan array binding signal (z-score),Gal4S6S(b1-4)GlcNAc,-0.722
same,glycan array binding signal (z-score),GalNAc(b1-3)GalNAc,0.218
same,glycan array binding signal (z-score),GalNAc(b1-6)GalNAc,2.81

# — the supplement of paper PMC8728848
